# Compound activity deposited in PubChem by National Center for Advancing Translational Sciences (NCATS).
# Sm TGR block = qHTS Assay for the Inhibitors of Schistosoma Mansoni Peroxiredoxins | purified TGR, DTNB reduction, TNB absorbance 405 nm | Potency, µM (titrated, usually from 114 µM), without a hit: top-dose activity change, negative = inhibition, actives largely listed as inhibitors | hit rate 3% among 360,000 | AID 485364, 2010; further: on the % scale 0 is the no-effect control and ±100 the full control effect; nearly all actives have a fitted effect of over 60% in size
#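 TGR 20 nM + NADPH 100 uM (dispensed conc.), cpd preinc 15 min RT; start with NADPH (500 uM addition) then DTNB (15 mM addition). Kinetic TNB absorbance, 405 nm filter. Four-parameter Hill fit across titration.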
# Giardia FBPA inh = qHTS Assay for Inhibitors of Fructose-1,6-bisphosphate Aldolase from Giardia Lamblia | hit rate 0.71% among 290,000 | Potency, µM (titrated, usually from 59.6 µM), for inactives: at the highest dose activity, negative = inhibition, actives largely listed as inhibitors | purified Giardia FBPA | AID 2451, 2010 | A8B2U2; further: on the % scale 0 is the no-effect control and ±100 the full control effect; nearly all actives have a fitted effect of over 55% in size
# Target sequence (A8B2U2 whole entry, looked up): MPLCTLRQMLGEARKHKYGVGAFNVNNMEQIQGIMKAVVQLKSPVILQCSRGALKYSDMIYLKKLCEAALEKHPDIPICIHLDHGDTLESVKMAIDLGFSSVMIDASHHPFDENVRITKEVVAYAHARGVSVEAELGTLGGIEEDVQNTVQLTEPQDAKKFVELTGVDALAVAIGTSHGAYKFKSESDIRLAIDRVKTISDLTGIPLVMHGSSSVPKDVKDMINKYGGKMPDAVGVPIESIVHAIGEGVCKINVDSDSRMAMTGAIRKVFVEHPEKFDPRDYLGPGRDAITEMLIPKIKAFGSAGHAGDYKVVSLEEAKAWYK
#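 40 nM FBPA preincubated 10 min at RT with compound (up to 57.5 uM final), then substrate plus GAPDH/TPI/NAD/arsenate coupling and diaphorase/resazurin added. Fluorescence read after 20 min at RT, 525/598 nm.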
# Tb PYK inh = qHTS of Trypanosoma Brucei Inhibitors; pyruvate kinase (Trypanosoma brucei), Q57TT1; TbPYK enzyme, Kinase-Glo Plus ATP luminescence, 45 min; Potency, µM (series often up to 76.8 µM), without a hit: at the top dose activity, negative = inhibition, usual class: inhibitors; hit rate 0.12% among 410,000; AID 624173, 2012; further: on the % scale 0 is the no-effect control and ±100 the full control effect; nearly all actives have a fitted effect of over 50% in size
#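 TbPYK + substrate in 50 mM TEA pH 7.2, 100 mM KCl, 10 mM MgCl2, 0.05% BSA, 0.01% Tween-20; cpd pinned; ADP 130 uM final; 45 min RT; Kinase-Glo Plus 10 min; luminescence endpoint.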
# RE007 growth inh = qHTS Assay for Inhibitors of the HIV-1 protein Vpr; hit rate 0.21% among 360,000; S. pombe RE007 Vpr strain, BacTiter-Glo ATP luminescence, 24 h; Potency, µM (top dose mostly 92.2 µM), for inactives: top-dose activity change, negative = less growth, hits mostly inhibitors; active means well fitted falling curve with a large enough effect; inconclusive means small, poorly fitted or top-dose-only effect; inactive means no such curve, though single readings can be large or run the other way; further: on the % scale 0 is the no-effect control and ±100 the full control effect; nearly all actives have a fitted effect of over 50% in size
#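 Fission yeast RE007 carrying one integrated HIV-1 vpr copy, seeded at OD 0.01 in PMG+AL medium with 23 nL pinned compound. Grown 24 h at 30 degrees; viability read by BacTiter-Glo luminescence after 5 min.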
# LmPK inh = qHTS Assay for Inhibitors of Leishmania Mexicana Pyruvate Kinase (LmPK) | Q27686 | purified LmPK, Kinase-Glo ATP luminescence, 1 h | Potency, µM (highest dose often 57.5 µM), for inactives: top-dose activity change, negative = inhibition, usual class: inhibitors | hit rate 0.37% among 290,000 | AID 1721, 2009; further: on the % scale 0 is the no-effect control and ±100 the full control effect
#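 Kinase-Glo luminescence read after 1 h RT reaction of 0.1 nM LmPK with 0.5 mM PEP and 0.1 mM ADP. Activity scaled between uninhibited and enzyme-free controls.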
# NS1 inh = qHTS Assay for Inhibitors of Influenza NS1 Protein Function | Potency, µM (series often up to 46.1 µM), inactives show at the highest dose activity, positive = more growth | hit rate 0.4% among 270,000; calls by dose curve; further: actives are rising curves; nearly all actives have a fitted effect of over 50% in size
#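 A cell-based growth assay was used: compounds that relieve NS1-induced slow growth of budding yeast raise OD600. Assay medium was yeast nitrogen base with ammonium sulphate and -URA supplement, pH 6.0, with 2% galactose.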
# * hit, by the source's call; ? = inconclusive; / = not tested or not shown; [ ] = remark or other dose. Most compounds without a hit are left out; they make up all but 3.5% or so of the library. Unless noted, the call rests on the fitted dose curve; in most records, active means well fitted curve in the direction sought with a large enough effect; inconclusive means small, poorly fitted or top-dose-only effect, or another doubt; inactive means no such curve, though single readings can be large; an effect the other way counts as inactive or inconclusive. Potency means the concentration at half of the fitted maximal effect.
SMILES,Sm TGR block,Giardia FBPA inh,Tb PYK inh,RE007 growth inh,LmPK inh,NS1 inh
c1ccc2nc(-c3nc4ccccc4o3)ccc2c1,-6%,-11%,?,?,3.2µM*,-5%
O=S(O)CO,/,-1%,-2%,/,/,/
CC(/C=N/N1CCN(c2ccccc2)CC1)=C\c1ccco1,-11%,1%,?,-23%,13µM*,-2%
Cc1c(C(=O)Nc2ccc(F)c(F)c2)oc2ccc(S(=O)(=O)N(C)C3CCCCC3)cc12,19%,/,2%,/,/,/
CCOc1ccc(NC(=O)CCc2c(C)nc3cc(-c4ccccc4OC)nn3c2C)cc1,-5%,/,0%,/,/,/
Cc1[nH]n(-c2ccc([N+](=O)[O-])cc2)c(=O)c1C=NCCN1CCN(C(=O)c2cccc(F)c2)CC1,-2%,5%,-7%,8.9µM*,?,6%
COC(=O)c1[nH]c(C)c(/C(O)=C2\C(=O)C(=O)N(CCN(C)C)C2c2ccc(C)o2)c1C (stereo not drawn),32µM*,-15%,-4%,-11%,-8%,-7%
Cc1ccc(-c2noc(-c3ccccc3NC(=O)C3CC(=O)N(c4cccc(C)c4)C3)n2)cc1 (stereo not drawn),-17%,/,-2%,/,/,/
Cc1ccc(CNC(=O)CS(=O)Cc2nc(-c3cccs3)oc2C)cc1 (stereo not drawn),25µM*,-4%,-5%,-16%,-2%,?
Cc1nn(CCc2n[nH]c(=S)n2-c2cccc(Cl)c2)c(C)c1[N+](=O)[O-],-3%,-5%,?,-1%,8.9µM*,-2%
CC1=C(C(=O)OCCBr)C(c2cccc3ccccc23)NC(=O)N1 (stereo not drawn),40µM*,-6%,2%,-2%,-3%,4%
COc1ccccc1C(=O)c1c(N)c(-c2nc(-c3ccccc3)cs2)c2ccccn12,-1%,/,-8%,/,/,/
CC(C)Cn1c(-c2nn(C)cc2Cl)n[nH]c1=S,3%,/,?,11%,13µM*,0%
CCCCn1nnnc1C(c1ccccc1)N1CCN(c2ccc(F)cc2)CC1 (stereo not drawn),/,/,2%,-3%,/,/
COc1ccc(Br)cc1C(C[N+](=O)[O-])c1c(N)n(C)c(=O)n(C)c1=O (stereo not drawn),-20%,-3%,-4%,10µM*,-1%,-133%
COC(CN(C(=O)CCl)C(C(=O)NC1CCCCC1)c1ccc(C)cc1)OC (stereo not drawn),45µM*,-2%,-2%,-15%,2%,1%
CCNC(=O)CCCN1C(=O)CCn2nc(-c3cccn3C)cc21,-4%,/,-1%,/,/,/
S=C(Nc1ccccc1)Nc1ccc2cn[nH]c2c1,?,?,-1%,14%,-2%,0%
O=C(COC(=O)/C=C/c1ccco1)NCc1ccc(Cl)cc1,18µM*,/,-13%,-2%,/,/
Cc1ccc(S(=O)(=O)c2cn(Cc3ccccc3)c3cc(N4CCCC4)c(F)cc3c2=O)cc1,-2%,/,3%,/,/,/
COc1ccc(-c2nc(SC)n(C)c(=O)c2C#N)cc1OC,7%,-1%,-26%,0%,-12%,-2%
CC(C)Cn1c(-c2cccc(S(=O)(=O)N3CCOCC3)c2)n[nH]c1=S,/,/,?,8%,/,/
Oc1c(CN2CCOCC2)cc(-c2ccccc2)cc1CN1CCOCC1,6%,3%,2%,5%,-7%,-25%
CCCCCn1c(-c2ccc(OC)c(OC)c2)nc2ccccc21,0%,/,3%,/,/,/
O=C(CSc1ccc2nnc(-c3cccnc3)n2n1)NCc1ccco1,32µM*,-13%,-9%,-4%,15%,-92%
SMILES,Sm TGR block,Giardia FBPA inh,Tb PYK inh,RE007 growth inh,LmPK inh,NS1 inh
CC(=O)c1cccc(NC(=S)NC(=O)c2ccccc2)c1,28µM*,?,2%,25%,2%,6%
COc1ccc(S(=O)(=O)N2CCC(N3CCN(Cc4ccccc4)C(=O)C3=O)CC2)cc1,-2%,/,3%,/,/,/
Cc1ccc(S(=O)(=O)Cn2nnnc2CN(Cc2ccco2)CC2CCCO2)cc1 (stereo not drawn),28µM*,-2%,4%,27%,4%,-3%
CCC(=O)OC1(C)C(=O)C=C2C=C(CCCNC(=O)OC(C)(C)C)OC=C2C1=O (stereo not drawn),/,-9%,/,/,/,/
CCOC(=O)C1=Nc2ccccc2C1=[N+]=[N-],-5%,-6%,3%,0.25µM*,-1%,-52%
COc1ccc(CNC(=O)C2CCN(S(=O)(=O)N3CCCCC3)CC2)cc1,0%,13%,6%,-2%,1%,6%
C=CCC(Nc1ccccc1)C12C=CC(O1)C(C(=O)OC)=C2C(=O)OC (stereo not drawn),6.3µM*,-3%,-14%,-4%,2%,-2%
CCCc1nc2c(sc3nc4c(cc32)COC(C)(C)C4)c(=O)n1CCN(C)C,-4%,5%,5%,2%,4%,/
Cc1ccccc1C(=O)NNC(=O)/C=C\C(=O)O,2µM*,-18%,-11%,6%,3%,0%
COc1ccc(NCc2c(O)ccc3ccccc23)cc1,/,/,/,/,/,3%
COc1cc(C(=O)Nc2nc3c(s2)Cc2c(Br)ccc(OC)c2-3)cc(OC)c1OC,-11%,/,-10%,/,/,/
Cc1ccc(C2C(C#N)=C(N)OC3=C2C(=O)CCC3)s1 (stereo not drawn),24%,-14%,-5%,6%,-6%,5%
Cc1cccc(C(=O)Nc2cccc(OCc3cc(=O)n4c(C)csc4n3)c2)c1,2%,/,0%,/,/,/
O=C(O)c1cc(/C=C/c2ccc(N3CCOCC3)cc2)nc2ccccc12,40%,-9%,-21%,16µM*,?,11%
CCOC(=O)c1c(C)[nH]c(C)c1C(=O)COC(=O)/C=C/c1ccco1,32µM*,/,-4%,17%,/,/
COc1ccc2c(c1)O[C@H](c1ccc3c(c1)OCO3)[C@@H](OC(=O)Nc1ccc(C)c(Br)c1)C2=O,/,1%,/,/,/,/
